Test results as given in PubChem BioAssay (Tox21).
Inconclusive results are not listed. Calls of active or inactive are those of the source. Unless noted, calls come from the whole dose curve; as a rule, active = well fitted curve in the direction sought with a large enough effect in the repeat runs; inconclusive = weak or mixed curves; inactive = no such curve, though single readings can be large; an effect the other way counts as inactive or inconclusive.

Assays:
[1] = qHTS RealTime-Glo MT Cell Viability Assay in HEK293 cells - 0 hour (AID 1224880); note: top concentration of the series differs between compounds; nearly all actives have a fitted effect of over 45% in size
How it was run: (§1)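 Luminescence, which tracks viable cell number through reduction of the prosubstrate to a NanoLuc substrate, was read over continuous 37 C culture. Cells (600/well) were premixed with reagent and rested 5 h before 23 nL of compound in DMSO was pinned.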

[2] = A CellTox Green Cytotoxicity Assay to monitor cytotoxicity in HEK293 cells - 32 hour (AID 1224881); note: nearly all actives have a fitted effect of over 40% in size
How it was run: (§2)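 Fluorescence from a DNA-binding dye excluded by viable cells was measured repeatedly in the same HEK293 wells (600 cells/well) during continuous compound exposure at 37 C. Each assay gives one read point: 0, 8, 16, 24, 32 or 40 h.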

[3] = A CellTox Green Cytotoxicity Assay to monitor cytotoxicity in HepG2 cells - 0 hour (AID 1224882); note: nearly all actives have a fitted effect of over 35% in size
How it was run: (§3)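 Real-time cytotoxicity: fluorescence of a cell-impermeant cyanine dye binding DNA of dead HepG2 cells, measured repeatedly (0–40 h) during compound exposure at 37 C. Cells seeded 600/well with reagent, dosed after 5 h.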

[4] = A CellTox Green Cytotoxicity Assay to monitor cytotoxicity in HepG2 cells - 32 hour (AID 1224883); note: nearly all actives have a fitted effect of over 50% in size
How it was run: as §3

[5] = A CellTox Green Cytotoxicity Assay to monitor cytotoxicity in HEK293 cells - 8 hour (AID 1224884); note: nearly all actives have a fitted effect of over 35% in size
How it was run: as §2

[6] = qHTS RealTime-Glo MT Cell Viability Assay in HepG2 cells - 16 hour (AID 1224885); note: nearly all actives have a fitted effect of over 50% in size
How it was run: (§4)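 Real-time, nonlytic viability: 600 HepG2 cells/well mixed with NanoLuc enzyme plus prosubstrate; 5 h settle, compound (DMSO) added by pintool; luminescence monitored over 40 h at 37 C.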

[7] = qHTS RealTime-Glo MT Cell Viability Assay in HEK293 cells - 24 hour (AID 1224886); note: top concentration of the series differs between compounds; nearly all actives have a fitted effect of over 50% in size
How it was run: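 Cells + reagent dispensed (600 cells/well, HEK293) → 5 h at 37 C/5% CO2 → 23 nL compound in DMSO pinned → 40 h at 37 C → luminescence read at 0, 8, 16, 24, 32, 40 h.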

[8] = A CellTox Green Cytotoxicity Assay to monitor cytotoxicity in HEK293 cells - 16 hour (AID 1224888); note: nearly all actives have a fitted effect of over 35% in size
How it was run: as §2

[9] = qHTS RealTime-Glo MT Cell Viability Assay in HepG2 cells - 0 hour (AID 1224889); note: nearly all actives have a fitted effect of over 50% in size
How it was run: as §4

[10] = A CellTox Green Cytotoxicity Assay to monitor cytotoxicity in HepG2 cells - 8 hour (AID 1224890); note: nearly all actives have a fitted effect of over 45% in size
How it was run: as §3

[11] = qHTS assay to identify small molecule antagonists of the estrogen receptor alpha (ER-alpha) signaling pathway using the BG1 cell line in the presence of 0.1 nM 17-beta-estradiol - cell viability counter screen (AID 1259241); note: nearly all actives have a fitted effect of over 40% in size
How it was run: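 VM7Luc4E2 cells (endogenous full-length ER-alpha, 4xERE-luciferase), cultured 5 days in charcoal-stripped serum, exposed to compounds with 0.1 nM 17beta-estradiol (final) for 22 hr at 37C. Viability read in same wells as live-cell protease fluorescence after 30 min.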

[12] = qHTS assay to identify small molecule antagonists of the androgen receptor (AR) signaling pathway using the MDA cell line in the presence of 0.5 nM R1881 - cell viability counter screen (AID 1259242); note: nearly all actives have a fitted effect of over 45% in size
How it was run: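 Live-cell protease activity was measured by CellTiter-Fluor fluorescence after 30 min. Before that, MDA-kb2 MMTV-luciferase cells had 16 hr at 37C without CO2, exposed to test compounds and 0.5 nM R1881 final.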

[13] = target: Androgen receptor (Homo sapiens) (UniProt P10275); test: qHTS assay to identify small molecule antagonists of the androgen receptor (AR) signaling pathway using the MDA cell line in the presence of 0.5 nM R1881 (AID 1259243); note: nearly all actives have a fitted effect of over 50% in size
How it was run: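 Luminescent reporter readout (ONE-Glo, 30 min, room temperature) after 16 hr co-treatment of MDA-kb2 cells with test compounds and 0.5 nM R1881 final, at 37C without CO2. The MMTV-driven luciferase responds to both AR and GR.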

[14] = target: Estrogen receptor (Homo sapiens) (UniProt P03372); test: qHTS assay to identify small molecule antagonists of the estrogen receptor alpha (ER-alpha) signaling pathway using the BG1 cell line in the presence of 0.1 nM 17-beta-estradiol (AID 1259244); note: nearly all actives have a fitted effect of over 50% in size
How it was run: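 Luciferase luminescence (ONE-Glo, 30 min at room temperature) was read after 22 hr at 37C exposure to compounds plus 17beta-estradiol at 0.1 nM final. Cells were VM7Luc4E2 with endogenous ER-alpha and an ERE-driven luciferase, pre-cultured 5 days in hormone-depleted medium.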

[15] = qHTS assay to identify small molecule phospholipidosis (PLD) inducers (AID 1259344; active = well fitted curve in the direction sought with a large enough effect; an effect the other way counts as inactive or inconclusive)
How it was run: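 Read-out is LipidTOX Red fluorescence (ex 595/em 615) imaged in HepG2 cells after 24 h compound exposure at 37 C, with Hoechst nuclear counterstain (ex 352/em 461) allowing per-cell normalisation.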

[16] = qHTS assay to identify small molecule HDAC inhibitors (AID 1259364); note: top concentration of the series differs between compounds; nearly all actives have a fitted effect of over 45% in size
How it was run: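 Luminescence read after 30 min room-temperature HDAC-Glo incubation measures cellular class I/II HDAC activity. Compounds were applied for 2 hr at 37 C to HCT-116 wild-type cells seeded the day before.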

[17] = qHTS assay to identify small molecule agonists of the sonic hedgehog signaling (Shh) pathway - cell viability counter screen (AID 1259366); note: nearly all actives have a fitted effect of over 50% in size
How it was run: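 NIH/3T3-derived Gli1-Luc reporter cells, 2,000 per well, received compound after 4 h and were treated about 23 h at 37C. Viability measured in the same wells by CellTiter-Fluor fluorescence after 1 h.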

[18] = qHTS assay to identify small molecule antagonists of the sonic hedgehog signaling (Shh) pathway - cell viability counter screen (AID 1259367); note: nearly all actives have a fitted effect of over 55% in size
How it was run: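 Fluorescence read-out (CellTiter-Fluor, 1 hr at 37C) taken after 23 hr compound treatment of 3T3 Gli1-Luc cells stimulated with conditioned medium. Cells were seeded at 2,000 per well and pre-incubated 4 hr.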

[19] = qHTS RealTime-Glo MT Cell Viability Assay in HEK293 cells - 8 hour (AID 1224887)
How it was run: as §1

[20] = qHTS assay to identify small molecule HDAC inhibitors - cell viability counter screen (AID 1259365)
How it was run: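 Wild-type HCT-116 cells, 1,500/well, cultured overnight, then compound-treated 2 h at 37 C. Viability measured as ATP luminescence with CellTiter-Glo after 30 min at room temperature.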

Measured: Potency

Androgen receptor (Homo sapiens), sequence (P10275 whole entry, looked up): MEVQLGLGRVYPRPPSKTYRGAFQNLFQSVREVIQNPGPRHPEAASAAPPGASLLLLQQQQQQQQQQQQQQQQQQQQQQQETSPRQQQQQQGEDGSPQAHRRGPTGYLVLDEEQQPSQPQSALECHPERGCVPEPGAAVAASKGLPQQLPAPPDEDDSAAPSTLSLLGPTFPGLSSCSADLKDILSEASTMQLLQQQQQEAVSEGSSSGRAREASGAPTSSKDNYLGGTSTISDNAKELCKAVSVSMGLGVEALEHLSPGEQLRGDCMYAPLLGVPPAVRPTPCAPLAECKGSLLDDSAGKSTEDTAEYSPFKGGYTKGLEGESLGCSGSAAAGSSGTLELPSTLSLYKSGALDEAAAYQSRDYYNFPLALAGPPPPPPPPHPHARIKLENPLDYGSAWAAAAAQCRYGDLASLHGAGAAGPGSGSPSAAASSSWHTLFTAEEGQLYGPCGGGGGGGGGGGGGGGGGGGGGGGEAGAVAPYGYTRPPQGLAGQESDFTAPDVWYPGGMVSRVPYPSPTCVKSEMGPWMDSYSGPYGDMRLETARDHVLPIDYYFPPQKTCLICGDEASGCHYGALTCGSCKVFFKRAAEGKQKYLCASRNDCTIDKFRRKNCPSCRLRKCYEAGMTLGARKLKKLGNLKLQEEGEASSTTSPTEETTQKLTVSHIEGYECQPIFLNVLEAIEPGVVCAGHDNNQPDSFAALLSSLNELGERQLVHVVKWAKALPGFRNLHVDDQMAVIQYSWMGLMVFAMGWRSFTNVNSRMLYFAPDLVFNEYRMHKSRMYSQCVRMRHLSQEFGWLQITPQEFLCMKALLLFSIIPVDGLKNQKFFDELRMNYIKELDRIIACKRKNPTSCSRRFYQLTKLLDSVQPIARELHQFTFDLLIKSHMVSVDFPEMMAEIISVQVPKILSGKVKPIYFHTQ
Estrogen receptor (Homo sapiens), sequence (P03372 whole entry, looked up): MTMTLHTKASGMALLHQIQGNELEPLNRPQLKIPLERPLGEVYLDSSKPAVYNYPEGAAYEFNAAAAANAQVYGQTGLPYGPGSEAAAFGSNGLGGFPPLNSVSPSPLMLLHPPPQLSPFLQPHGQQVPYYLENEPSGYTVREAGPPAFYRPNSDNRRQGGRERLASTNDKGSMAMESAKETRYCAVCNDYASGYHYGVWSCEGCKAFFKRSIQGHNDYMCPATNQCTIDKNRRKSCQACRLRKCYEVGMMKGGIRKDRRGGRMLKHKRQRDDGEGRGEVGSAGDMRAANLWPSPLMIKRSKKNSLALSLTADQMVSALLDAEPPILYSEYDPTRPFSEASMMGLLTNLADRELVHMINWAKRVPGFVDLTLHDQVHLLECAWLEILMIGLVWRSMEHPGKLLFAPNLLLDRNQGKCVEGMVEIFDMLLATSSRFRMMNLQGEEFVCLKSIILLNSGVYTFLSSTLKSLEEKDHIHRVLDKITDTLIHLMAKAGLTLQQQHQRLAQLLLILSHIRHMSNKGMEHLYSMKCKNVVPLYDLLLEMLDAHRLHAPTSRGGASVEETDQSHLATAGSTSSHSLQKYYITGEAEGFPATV

COc1ccc2c(c1)C(=O)N(CCc1ccc(S(=O)(=O)NC(=O)NC3CCCCC3)cc1)C(=O)C2(C)C
not listed: [19] | [20]
inactive: all other assays above

CC(CN)CC(C)(C)CCN (stereo not given)
not listed: [9] | [12] | [13] | [14] | [15]
inactive: all other assays above

COc1nccnc1NS(=O)(=O)c1ccc(N)cc1
not listed: [9] | [10] | [14]
inactive: all other assays above

C=C(C)C1CCC(C)(O)CC1 (stereo not given)
not listed: [10] | [12] | [15]
inactive: all other assays above

O=C(CS(=O)Cc1ccco1)NC/C=C\COc1cc(CN2CCCCC2)ccn1 (stereo not given)
not listed: [9] | [13] | [20]
inactive: all other assays above

CCCC/C=C\CCCCCCCCCC=O
not listed: [9] | [13] | [14] | [15]
inactive: all other assays above

CCCCC(CC)COCCO (stereo not given)
not listed: [10] | [13] | [15]
inactive: all other assays above

Cc1ccccc1OCC(O)CO (stereo not given)
not listed: [9] | [13] | [14]
inactive: all other assays above

COC(=O)CCCCCCCC(=O)OC
not listed: [9] | [12] | [13] | [15]
inactive: all other assays above

CC(=O)Nc1ccc(S(=O)(=O)Nc2ccc([N+](=O)[O-])cc2)cc1
not listed: [9] | [11] | [13] | [17] | [18]
inactive: all other assays above

C=COCCOCCOCCOC=C
not listed: [9] | [14] | [15]
inactive: all other assays above

O=C1c2ccccc2C(=O)C1c1ccccc1
not listed: [13] | [19]
inactive: all other assays above

CC/C=C\CC1=C(C)CCC1=O
not listed: [10] | [12] | [14] | [15] | [20]
inactive: all other assays above

CC(=O)c1sc(C)nc1C
not listed: [9] | [13] | [14] | [15]
inactive: all other assays above

CC(CO)c1ccccc1 (stereo not given)
not listed: [9] | [15]
inactive: all other assays above

CN(C)c1ccc(C=O)cc1
not listed: [10] | [13] | [15] | [16]
inactive: all other assays above
